# Measured values from the supplement of paper PMC11577813, “Eurasian spruce bark beetle detects lanierone using a highly expressed specialist odorant receptor, present in several functional sensillum types” (BMC Biology, 2024).
# ± gives the standard deviation of the averaged measurements.
# Experiments:
# Assay in all cases: net action potential response of A-neuron (blank-subtracted) (spikes/s (Hz)); higher = stronger excitation
# Settings in all cases: 10 µg on filter paper; neuron: A neuron (large spike amplitude)
# [1] = tested on: (+)-isopinocamphone A-neuron OSN class
# Method in brief: (§1)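 Spikes were counted in AutoSpike for the large-amplitude A-neuron or the small-amplitude B-neuron, using 0.5 s windows across 1–4 sensilla. Responses were reported as spikes/s after subtraction of the pre-stimulus count and of the blank, averaged across sensilla. The recordings came from one fixed antenna of live lab-reared adult Ips typographus via tungsten electrodes under a humidified, charcoal-filtered airstream of 1.8 L/min, with each compound given as 10 μg in paraffin oil on filter paper in a pipette, pulsed for 0.5 s at 0.3 L/min.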
# [2] = tested on: (5S,7S)-trans-conophthorin A-neuron OSN class
# Method in brief: as §1
# [3] = tested on: myrcene A-neuron OSN class
# Method in brief: as §1
# [4] = tested on: p-cymene A-neuron OSN class
# Method in brief: as §1
SMILES,net action potential response [1],net action potential response [2],net action potential response [3],net action potential response [4]
O=Cc1ccccc1 [Benzaldehyde],21.3 ± 15,-4 ± 2,4,2 ± 2
C=CCc1ccc(OC)cc1 [Estragole],-1.33 ± 1.1,-0.5 ± 6.6,-2,9.33 ± 7
Cc1ccccc1 [Toluene],0.667 ± 3.1,4 ± 2.3,6,2 ± 4
